Assay results reported in PubChem BioAssay AID2328 (The Scripps Research Institute Molecular Screening Center, 2010).
Some of the results follow. Values without a mark were called inactive.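 Rule for the calls: active = mean inhibition over triplicates above a set limit taken from the primary EBNA-1 screen (cut at about 37% in these data); inactive = the rest.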

Molecular target: Lytic switch protein BZLF1 (Epstein-Barr virus (strain B95-8)) (UniProt P03206)
Test: EBV Zta DNA binding inhibitors, counter-screen for EBNA-1 inhibitor project, biochemical, fluorescence polarization, triplicate (AID 2328);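 note: purified full length Zta protein with Cy5 labeled ZRE DNA probe; 0% = Zta with DMSO and 100% = wells lacking Zta protein; inhibitors lower polarization by freeing the labeled DNA probe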
Settings: Zta-ZRE DNA binding, Cy5 fluorescence polarization; at 11.1 µM; active compounds read high

Chain of Lytic switch protein BZLF1 (Epstein-Barr virus (strain B95-8)) (P03206 whole entry, looked up): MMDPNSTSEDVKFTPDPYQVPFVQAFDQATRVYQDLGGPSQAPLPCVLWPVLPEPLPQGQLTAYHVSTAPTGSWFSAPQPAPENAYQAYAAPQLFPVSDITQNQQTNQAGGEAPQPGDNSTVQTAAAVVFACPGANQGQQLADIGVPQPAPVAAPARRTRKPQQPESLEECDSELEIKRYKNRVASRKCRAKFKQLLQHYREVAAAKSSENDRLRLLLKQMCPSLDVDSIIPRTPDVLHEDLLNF

Q: COc1ccc(CCNC(=S)N2CCN(S(=O)(=O)c3ccc(F)cc3)CC2)cc1 was tested. Which inhibition did it give?
A: -0.49%

Q: How did the inhibition turn out when CCc1nccn1S(=O)(=O)c1cccc([N+](=O)[O-])c1 was run?
A: 0.63%

Q: Which inhibition does the source give for CCOc1cccc(SCc2noc(C(=O)NC(C)C)c2C(=O)O)c1 here?
A: 2.79%

Q: Which inhibition does the source give for CCOc1ccc(NC(=O)c2ccc(NC(=O)COC(=O)c3ccc(NC(=O)CC#N)cc3)cc2)cc1 here?
A: 6.56%

Q: Which inhibition does the source give for N#Cc1nc(N)nc(N(c2ccccc2)c2ccccc2)n1 here?
A: -3.66%

Q: Which inhibition does the source give for COc1ccc(-c2nonc2NC(=O)c2oc3ccc(F)cc3c2C)cc1OC here?
A: -0.1%

Q: O=C(CCCn1c(SCC(=O)c2ccc(F)cc2)nc2ccccc2c1=O)NCc1ccco1 was tested. Which inhibition did it give?
A: 10.2%

Q: How did the inhibition turn out when COc1ccc(CNc2nc3c(c(=O)[nH]c(=O)n3C)n2Cc2ccccc2)cc1 was run?
A: -15.5%

Q: For CCOC(=O)c1ccc(NC(=O)C2CC(=O)Nc3nc4ccccc4n32)cc1 (centres undefined), which inhibition is on record?
A: -17.7%

Q: CCC(=O)Nc1ccc(C(=O)Nc2ccc3c(c2)C(=O)N(CC2CCCO2)C3=O)cc1 (centres undefined) was tested. Which inhibition did it give?
A: -3.33%

Q: With Cc1cccc(N(CC(=O)Nc2ccc(-c3nc4ccc(C)cc4s3)cc2)S(C)(=O)=O)c1 as the compound, how does the inhibition read?
A: 13.4%

Q: For CC(=O)c1c(C)[nH]c(C(=O)OCC(=O)Nc2sc3c(c2C#N)CCCC3)c1C, which inhibition is on record?
A: 5.6%

Q: With CCOc1[nH]n(-c2ccc(Cl)cc2)c(=O)c1C=Nc1ccc(O)cc1 as the compound, how does the inhibition read?
A: 6.97%

Q: With O=C(Nc1cccc(NC(=O)c2ccc(Br)cc2)c1)c1ccccc1 as the compound, how does the inhibition read?
A: 4.83%
